An excerpt weighted towards active compounds, which were near 6.8% of everything screened.
MK inhibit – S. pneumoniae MK inhibitors, primary screen, biochemical, PK/LDH-coupled NADH absorbance; mevalonate kinase [Streptococcus pneumoniae D39]; purified MK, PK/LDH-coupled NADH absorbance 340 nm; inhibition, % at 10 µM; 65,000 compounds, 0.48% hits; AID 555, 2006;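 active = ranked among the strongest by inhibition in the single 10 µM screen, a fixed top-ranked set picked for dose follow-up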
Abs 340nm – compound light absorbance at 340 nm, profiling panel, artefact control, biochemical, MLSMR library, data from PS, PMK, MK assays. 65,000 tested, under 10 active. AID 708, 2007. compound absorbance at 340 nm, fold over control. fold change at 10 µM;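 active = at 10 µM dose, initial 340 nm absorbance at least 2 fold that of control wells; inactive = change under 2 fold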;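 note: initial absorbance extrapolated from kinetic A340 decline of NADH oxidation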
Fluor 339 460 – intrinsic fluorescence of library compounds, ex339/em460 – biochemical, MLSMR library, data from DPM-DC assay, artefact control, profiling panel | 65,000 compounds, 5.5% hits | fluorescence fold increase at 10 µM | compound autofluorescence, ex339/em460 nm, NADH buffer; hits give high values; 1 = no-compound wells, NADH background | AID 709, 2007;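 active = at 10 µM, mean starting fluorescence two-fold or more over control wells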;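 note: signal is the first read of a kinetic run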
Spn PMK inh – S. pneumoniae PMK inhibitors, primary screen, biochemical, mevalonate pathway, pilot trial included. inhibition, % at 10 µM. phosphomevalonate kinase (Streptococcus pneumoniae D39). purified PMK, PK/LDH-coupled NADH absorbance 340 nm. 65,000 compounds, 0.49% hits;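 active = top-ranked compounds by inhibition in the single 10 µM screen, taking a fixed number of the strongest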
NADH enzymes – inhibitors of PK/LDH coupling enzymes, profiling panel, artefact control, biochemical, MLSMR library | AID 774, 2007 | 65,000 compounds, 0.02% hits | IC50, µM (top dose mostly 10 µM) | coupled PK/LDH NADH assays, four targets;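 active = single-dose screening hits from any of four coupled enzyme assays that gave an IC50 when retested across doses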;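 note: the DPM-DC format reads NADH fluorescence rather than 340 nm absorbance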
DPM-DC inhibit – S. pneumoniae DPM-DC inhibitors, primary screen, biochemical, PK/LDH-coupled NADH fluorescence. diphosphomevalonate decarboxylase (Streptococcus pneumoniae D39). purified DPM-DC. calls only at 10 µM. 65,000 compounds, 0.49% hits. AID 556, 2006;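 active = the 320 compounds with the highest percent inhibition in the single-dose primary screen, excluding strongly autofluorescent ones, cut at about 32% in these data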;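 note: kinetic rate of NADH fluorescence loss reporting ADP formed by the decarboxylase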
A number is an active result; . = inactive; / = no result given; + = active, no number.

SMILES	MK inhibit	Abs 340nm	Fluor 339 460	Spn PMK inh	NADH enzymes	DPM-DC inhibit
CCCCc1cc(=O)oc2cc(C)cc(OCC(=O)O)c12	.	.	3.82	.	.	/
CC(C)OCCCn1c(=N)c(C(N)=S)cc2c(=O)n3ccccc3nc21	.	.	.	.	.	.
CCOC(=O)c1ccc(Cn2cnc3ccccc3c2=O)cc1	.	.	.	.	.	.
COc1cc2c(cc1OC)-c1cc(N3CCCc4ccccc43)nc(=O)n1CC2	.	.	.	.	.	.
CCOC(=O)Nc1nnc(CCc2ccccc2)s1	.	.	2.6	.	.	.
Cc1ccc(-c2nc(C#N)c(NCc3cccc4c3OCO4)o2)cc1	.	.	2.64	.	.	.
Cc1ccc(OCC(=O)O)c(-n2nc3ccccc3n2)c1	.	.	.	.	.	.
COc1cccc(-c2nc(NCC3CCCO3)c3ccccc3n2)c1O (centres undefined)	.	.	.	.	.	.
CN(CC(=O)N1CCc2ccccc21)S(=O)(=O)c1cccc2cccnc12	.	.	.	.	.	.
COc1ccc(CNc2nc3nc(C)cc(C)n3n2)cc1OC	.	.	.	.	.	.
CCCn1nc(NC(=O)c2ccco2)c2cc3ccc(C)cc3nc21	.	.	3.91	.	.	/
COc1ccc(NC(=O)Cn2nnc(-c3ccccc3NC(=O)c3ccco3)n2)cc1	.	.	2.14	.	.	.
O=C(CSc1ccc(-c2nc3ccccc3[nH]2)cn1)N1CCN(C(=O)c2ccco2)CC1	.	.	2.1	.	.	/
COc1cccc2c(=O)c(C(=O)NCc3cccs3)c[nH]c12	.	.	3.7	.	.	/
CCc1ccccc1NC(=O)N1C2CCCC1CC(NC(C)=O)C2 (centres undefined)	.	.	.	.	.	.
COc1cc(C2Nc3cccc4cccc(c34)N2)ccc1OC(C)=O	.	.	.	.	.	.
Cc1ccc(C2NC(=O)c3ccccc3N2)s1 (centres undefined)	.	.	2.07	.	.	/
FC(F)(F)c1ccc(N2CCN(c3cc(-c4ccccc4)nc4ncnn34)CC2)nc1	.	.	.	.	.	.
Cc1c(NC(=O)COC(=O)c2cc3c4ccccc4n(C)c3s2)c(=O)n(-c2ccccc2)n1C	.	.	3.2	.	.	.
Nc1nnc(SCC(=O)NCc2ccc3c(c2)OCO3)s1	.	.	.	.	.	.
CCC(C)(C)n1nnnc1CN(Cc1ccco1)Cc1cc2cc3c(cc2[nH]c1=O)OCO3	.	.	3.52	.	.	/
CCOC(=O)c1c(NC(=O)c2cccs2)sc2c1CCN(C(=O)OCC)C2	.	.	2	.	.	/
COc1ccc(-c2nc3oc4cc(OC)ccc4c(=O)c3c(=O)n2Cc2ccco2)cc1	.	.	3.85	.	.	/
COc1ccc(-c2cc(C(=O)Nc3cc(C)n(Cc4ccc(Cl)cc4)n3)no2)cc1OC	.	.	2.2	.	.	.
O=C(CSc1nnc(CNc2ccccc2)o1)N1CCN(C(=O)c2ccco2)CC1	.	.	.	.	.	.
SMILES	MK inhibit	Abs 340nm	Fluor 339 460	Spn PMK inh	NADH enzymes	DPM-DC inhibit
CSCCOC(=O)C1=C(C)NC(=O)CC1c1ccccc1Cl (centres undefined)	.	.	.	.	.	.
COc1ccc(S(=O)(=O)N2CCN(C(=O)CCC3CCCC3)CC2)cc1	.	.	.	.	.	.
CCN(CC)S(=O)(=O)c1ccc(-c2nnc(SCC(=O)N3c4ccccc4CC3C)o2)cc1 (centres undefined)	.	.	.	.	.	.
Cc1c(CCC(=O)O)c(=O)oc2cc(O)ccc12	.	.	2.1	.	.	/
O=C1CSC(c2nn(-c3ccccc3)cc2-c2cc3ccccc3oc2=O)N1Cc1ccco1 (centres undefined)	.	.	2.3	.	.	/
CCn1c(=NC(=O)CSC(C)=O)sc2ccccc21	.	.	.	.	.	.
N=c1oc2c3c4c(cc2cc1C(=O)Nc1ccccc1)CCCN4CCC3	.	.	.	.	.	.
COc1ccc(NC(=O)c2cc(-c3ccccc3OC)on2)cc1	48	.	.	.	.	.
CNc1oc(-c2ccco2)nc1C#N	.	.	3.95	.	.	/
COC(=O)c1cc2c(ccn2-c2ccc(F)cc2)n1CC(=O)N1CCN(C(=O)c2ccco2)CC1	.	.	3.5	.	.	/
COC(=O)c1cc(COc2ccc3oc(C)c(C(=O)OC)c3c2)c(C)o1	.	.	.	.	.	.
CCOC(=O)C(C)Sc1nc(-c2ccc(OC)cc2)nc2c1c(=O)n(C)c(=O)n2C (centres undefined)	.	.	2.16	.	.	/
Cc1csc2ncc(C(=O)NC(C)c3ccccc3)c(=O)n12 (centres undefined)	.	.	2.1	.	.	/
Cn1c(SCc2cccnc2)nc2cccnc21	.	.	.	.	.	.
CCOC(=O)c1[nH]nc(C(=O)c2ccc(Br)cc2)c1O	.	.	.	29.0	.	.
CNc1oc(-c2ccc(Cl)cc2)nc1C#N	.	.	2.38	.	.	/
CC(C)(C)C(=O)Cn1c(=O)n(CC2CCCO2)c(=O)c2ccccc21 (centres undefined)	.	.	.	.	.	.
CCC(=O)Nc1nc2ccccc2n1Cc1ccc(C)cc1	.	.	.	.	.	.
CCOC(=O)C1CCCN(Cc2ccc3c(c2)OCO3)C1 (centres undefined)	.	.	.	.	.	.
COc1ccccc1N1CCN(c2cc(=O)n(-c3ccc(Cl)cc3)c(=O)[nH]2)CC1	.	.	.	.	.	.
O=c1[nH]c(=O)n(Cc2ccccc2)c2nc(-c3ccco3)cc(C(F)(F)F)c12	.	.	4.9	.	.	/
O=C(NCc1ccco1)c1cc2nc(-c3ccc4c(c3)OCO4)cc(C(F)(F)F)n2n1	.	.	3.7	.	.	/
O=c1oc2c(CN3CCCCCC3)c(O)ccc2cc1-c1nc2ccccc2[nH]1	.	.	4.7	.	.	/
CCOC(=O)c1c(NC(=O)c2cc(C3CC3)on2)sc(C(C)=O)c1C	.	.	.	.	.	.
CC1=CC(C#N)(C#N)C(C#N)(C#N)C(c2ccccc2)N1 (centres undefined)	.	.	3.1	.	.	.
SMILES	MK inhibit	Abs 340nm	Fluor 339 460	Spn PMK inh	NADH enzymes	DPM-DC inhibit
O=C(CN1C(=O)NC2(CCSC2)C1=O)N1CCN(c2ccc(F)cc2)CC1 (centres undefined)	.	.	.	.	.	/
Cc1cc(N(CC(=O)O)S(C)(=O)=O)ccc1Br	.	.	.	.	.	.
Cc1nn(-c2ccccc2)c2sc(C(=O)OCC(=O)N3CCCCC3)cc12	.	.	4.01	.	.	/
CCN1CCN(C(=O)c2nn(-c3ccc(C)cc3)c(=O)c3c2c2ccccc2n3C)CC1	.	.	.	.	.	.
CCOC(=O)c1c(NC(=O)c2ccn(CC)n2)sc2c1CCCC2	.	.	2.7	.	.	/
O=C(Nc1ccc2nc(-c3ccco3)c(-c3ccco3)nc2c1)N1CCCCCC1	.	.	2.7	.	.	+
